We go through 40 compounds from PubChem BioAssay (NCI).

Molecules are shown by their SMILES. Compounds without any hit were thinned out: in the full panel of roughly 83,000, 20% have a hit.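 Note: values are percent growth. 100 is the growth of untreated cells, values between 100 and 0 indicate rising inhibition; between -100 and 0 indicates cell death.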 Values without a mark were called inactive. The source made the active and inactive calls.

For the experiment, the system named is MDA-MB-435 melanoma. The experiment in a line: NCI-60 one-dose screen, 48 h (100 = growth as untreated, 0 = no growth, -100 = all killed). Particulars: 10 µM unless noted. Here is the method: Growth inhibition of the MDA-MB-435 human Melanoma tumor cell line is measured as a screen for anti-cancer activity. Cells are grown in 96 well plates and exposed to the test compound for 48 hours. Compounds are tested at a single concentration, which is 10^-5 M for most compounds. The reported endpoint is percent growth (GI% or GIPRCNT), where numbers from 0 - 100% represent growth inhibition, and numbers from -100% - 0 represent cell death. For example, a value of 40 represents 60% growth inhibition. A value of 0 means no net growth occurred over the course of the experiment. A value of -40 indicates 40% of cells at the beginning of the experiment died by the end of the experiment. A value of -100 means all cells are dead at the end of the experiment.
NCI-60 Human Tumor Cell Lines Screen was performed using the standard one-dose NCI protocol, which is described in more detail at https://dtp.cancer.gov/discovery_development/nci-60/default.htm.
Compounds with GIPRCNT values below 10 were considered active. Activity score was based on GIPRCNT using the following formula: […]
Score is 0 for GIPRCNT values of 100 or above, 50 for GIPRCNT values of 0, and 100 for GIPRCNT values of -100.
On to `Nc1nc(Nc2ccc(Cl)cc2)nn1S(=O)(=O)c1ccc(-c2ccc(F)cc2)cc1`, for which the growth was 91%.

As to `CCCn1nc(-c2ccccc2)c2c(-c3ccccc3)onc2c1=O`, the growth was 8.42% (active).

Turning to `Cc1ccc(NSc2ccccc2[N+](=O)[O-])cc1`, the growth was -26.2% (active).

For the compound `CCCCCCCC/C=C\CCCCCCCC(=O)Oc1cccc2cccnc12`, the growth is 82.9%.

For `CC(=O)c1sc(-c2ccccc2)cc1N`, the growth was 94.1%.

For `COC(=O)c1ccc(CSc2nnc(-c3ccncc3)o2)cc1`, the growth is 106%.

On to `O=C1C2=C(CCN(Cc3ccccc3)C2)N2CCN=C2N1Cc1ccc(C(F)(F)F)cc1`, for which the growth is 24.4%.

With `O=C(C[C@@]1(O)C(=O)Nc2c(Cl)ccc(Cl)c21)c1ccc(C2CC2)cc1`, the growth is -48% (active).

For `NS(=O)(=O)c1cn(-c2ncnc3nc[nH]c23)ccc1=O`, the growth is 103%.

In the case of `CC1(C)N=C(N)N=C(N)N1c1cccc(CN)c1`, the growth was 104%.

For the compound `C=C1C(=O)O[C@H]2[C@H]1CC/C(Cn1cc(CNCCc3c[nH]c4ccc(Cl)cc34)nn1)=C\CC[C@@]1(C)O[C@@H]21`, the growth was 68%.

In the case of `COc1cc(-c2cccc([N+](=O)[O-])c2)c(-c2nc(-c3ccccc3)c(-c3ccccc3)n2C2CC2)cc1OC`, the growth is 67.4%.

On to `COc1cc(/C=C2\C=C(c3ccccc3)N(CCc3ccccc3)C2=O)cc(OC)c1OC`, for which the growth is 89.5%.

Turning to `CC(/C=N/NC(=O)c1cc(-c2ccco2)[nH]n1)=C\c1ccccc1`, the growth was 89.9%.

`O=C(NCOC(O)C(Cl)(Cl)Cl)NCOC(O)C(Cl)(Cl)Cl` (stereo not given): the growth is 107%.

In the case of `O=C(O)c1ccccc1C(=O)Nc1ccc(Cl)cc1`, the growth was 85.7%.

With `NC(N)=N/N=C(/c1ccccc1)c1ccc(N)cc1`, the growth is 91.2%.

In the case of `N[C@@H]1CCC[C@H]1NCCCCN1C(=O)c2cccc3cccc(c23)C1=O`, the growth was 83.3%.

Regarding `Clc1ccc2[nH]c3c(NCCCN4CCOCC4)ncnc3c2c1`, the growth was 92.8%.

Turning to `CCCCCOC(=O)c1ccc(NC(=O)CNCC(C)C)cc1`, the growth is 99.2%.

Take `Cc1c(C(=O)O)nnn1-c1nccs1`: the growth is 96.2%.

Consider `N#C/C(=C\c1ccc(Br)cc1)n1nnc2cc(Cl)c(Cl)cc21`, for which the growth was -18.2% (active).

On to `CCN(CC)CCOC(=O)N1c2ccccc2Sc2ccccc21`, for which the growth is 98.7%.

For the compound `CCOC(=O)c1ccc(-c2ccc3cc(OC)ccc3c2)nc1C`, the growth was 94.3%.

In the case of `Cc1ccc(S(=O)(=O)Nc2sccc2-c2nc(-c3ccccc3)no2)cc1`, the growth is 95.6%.

Turning to `C[C@H]1[C@H](C)CC[C@]2(C(=O)N3CCN(C)CC3)CC[C@]3(C)C(=CC[C@@H]4[C@@]5(C)C/C(=C/c6cccnc6)C(=O)C(C)(C)[C@@H]5CC[C@]43C)[C@H]12`, the growth was -65.1% (active).

In the case of `CCN(CC)c1ccc(Nc2ccc(CC(=O)c3ccccc3)cc2)cc1`, the growth is 80.2%.

Regarding `Cc1ccc(-n2nnc(C3=NCCc4c3[nH]c3ccc(Cl)cc43)c2C)cc1`, the growth is 78%.

For the compound `CC(C)(C)N1CC(OC(N)=O)C1`, the growth is 96.5%.

Turning to `O=C(Oc1ccc[nH]c1=O)c1cc([N+](=O)[O-])cc([N+](=O)[O-])c1`, the growth is 121%.

In the case of `COC1(CC[C@@H](C)COC2OC(CO)C(O)C(O)C2O)O[C@H]2C[C@H]3[C@@H]4CC=C5C[C@@H](OC6OC(CO)C(OC7OC(C)C(O)C(O)C7O)C(O)C6OC6OC(C)C(O)C(O)C6O)CC[C@]5(C)[C@H]4CC[C@]3(C)[C@H]2[C@@H]1C` (stereo not given in full), the growth is -61.3% (active).

Take `O=C1Nc2ccccc2SC1C1SC(=S)N(Cc2ccccc2)C1=O` (stereo not given): the growth is 0.237% (active).

On to `CCn1c(Sc2nnc(Nc3ccccc3)s2)nc2c1c(=O)n(C)c(=O)n2C`, for which the growth was 103%.

With `C=C1C(=O)O[C@H]2[C@H]1CC/C(C(=O)NCCCCCCCCNC(=O)/C1=C/CC[C@@]3(C)O[C@H]3[C@H]3OC(=O)C(=C)[C@@H]3CC1)=C\CC[C@@]1(C)O[C@@H]21`, the growth was 86.8%.

For the compound `CNCCNc1nc2ccccc2c2c(=O)c3cc(F)ccc3oc12`, the growth is 76.5%.

On to `CN1CCN(CCCOc2ccc3nc(Nc4cc(Cl)cc(Cl)c4)ccc3c2)CC1`, for which the growth is -87.1% (active).

As to `c1ccc2[nH]c(SSc3nc4ncncc4[nH]3)nc2c1`, the growth is 19.7%.

Regarding `O=C(Nc1cccc2[nH]c(C(F)(F)F)nc12)c1cc(Cl)ccc1Cl`, the growth is 33.3%.

For the compound `CCCCS(=O)(=O)Oc1ccc(-c2nc(C)c(C(=O)OCC)s2)cc1C=O`, the growth is 37.1%.

Consider `Cc1ccc(/C=C(\C#N)n2nnc3cc(Cl)c(Cl)cc32)cc1`, for which the growth was -46.7% (active).
